# Experimental data reported in PubChem BioAssay (NCI).
# Values joined by “and” are separate entries in the source; they are usually repeats but may differ in a detail not shown here. Identical values can stand only once. About 79,000 compounds went through this panel and 15% of them were active in at least one assay; those are over-represented in the sample as a whole. Some structures have more than one record in an assay (separate samples or runs), and their calls can disagree. Active and inactive are the calls of the source. Rule as the data show it: active = growth inhibition above about 70%; inactive = the rest.
# What was measured:
# [1] = NCI Yeast Anticancer Drug Screen. Data for the wt2 strain (AID 169);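 also: 0% = growth of vehicle-treated yeast cultures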; conditions: S. cerevisiae wt2 strain growth inhibition, stronger effect = higher value
# In short: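 Steps: yeast strain treated with compound; growth recorded; inhibition calculated relative to cultures given vehicle alone.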
# [2] = NCI Yeast Anticancer Drug Screen. Data for the mlh1 strain (AID 171);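 also: 0% = growth of vehicle-treated control cultures of the same strain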; conditions: S. cerevisiae mlh1 strain growth inhibition, stronger effect = higher value
# In short: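 Yeast screen: mutant strain plus compound, growth scored against vehicle control wells.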
# [3] = NCI Yeast Anticancer Drug Screen. Data for the mlh1 rad18 strain (AID 175); conditions: S. cerevisiae mlh1 rad18 strain growth inhibition, stronger effect = higher value
# In short: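 Compound-treated yeast growth, normalised to vehicle controls. Strain bears defined DNA repair mutations.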
# [4] = NCI Yeast Anticancer Drug Screen. Data for the rad18 strain (AID 177); conditions: S. cerevisiae rad18 mutant growth inhibition, stronger effect = higher value
# In short: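 Inhibition values reflect reduced yeast growth compared with vehicle-treated controls, using a strain engineered with a DNA damage repair defect.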
# [5] = NCI Yeast Anticancer Drug Screen. Data for the rad52 strain (AID 147);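 also: 0% = growth of vehicle-treated control cultures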; conditions: S. cerevisiae rad52 mutant growth inhibition, stronger effect = higher value
# In short: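 Genetically altered yeast (DNA damage repair defect) treated with compound; inhibition calculated relative to vehicle.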
# [6] = NCI Yeast Anticancer Drug Screen. Data for the wt1 strain (AID 149);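 also: 0% = growth of vehicle-treated wt1 cultures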; conditions: S. cerevisiae wt1 strain (SPY 50644) growth inhibition, stronger effect = higher value
# In short: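 Measured: growth of wt1 yeast under compound versus vehicle treatment, reported as inhibition.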
# [7] = NCI Yeast Anticancer Drug Screen. Data for the rad50EPP+ strain (AID 151);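 also: 0% = growth of vehicle-treated control cultures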; conditions: S. cerevisiae rad50 mutant strain, stronger effect = higher value
# In short: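 Strain rad50EPP+; compound exposure; % growth inhibition vs vehicle.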
# [8] = NCI Yeast Anticancer Drug Screen. Data for the mgt1 strain (AID 153); conditions: S. cerevisiae mgt1 mutant growth inhibition, stronger effect = higher value
# In short: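 Read-out: yeast growth inhibition vs vehicle control. Strain mgt1, drawn from a panel altered in DNA damage repair or cell cycle control.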
# [9] = NCI Yeast Anticancer Drug Screen. Data for the rad50 strain (AID 155);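 also: 0% = growth of vehicle-only cultures of the same strain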; conditions: S. cerevisiae rad50 strain growth inhibition, stronger effect = higher value
# In short: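 Growth of the mutant yeast was measured after compound exposure and referenced to vehicle-treated cultures.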
# [10] = NCI Yeast Anticancer Drug Screen. Data for the mec2-1 strain (AID 157); conditions: S. cerevisiae mec2-1 strain, stronger effect = higher value
# In short: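 Cells of the genetically defined mec2-1 yeast strain are incubated with test compound. Inhibition of growth is calculated against vehicle-treated controls.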
# [11] = NCI Yeast Anticancer Drug Screen. Data for the rad14 strain (AID 159);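 also: 0% = growth of vehicle-treated control cultures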; conditions: S. cerevisiae rad14 strain growth inhibition, stronger effect = higher value
# In short: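 Here, inhibition of yeast growth was measured after compound exposure, using a strain with a genetic defect in DNA damage repair and vehicle-treated cultures as the reference.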
# [12] = NCI Yeast Anticancer Drug Screen. Data for the sgs1 mgt1 strain (AID 161);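 also: 0% = growth of cultures given vehicle only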; conditions: S. cerevisiae sgs1 mgt1 strain, stronger effect = higher value
# In short: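 Genetically altered yeast, compound exposure, growth inhibition relative to vehicle.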
# [13] = NCI Yeast Anticancer Drug Screen. Data for the CLN2oe strain (AID 163);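 also: 0% = growth of vehicle-only control cultures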; conditions: S. cerevisiae CLN2oe strain, stronger effect = higher value
# In short: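 Strain altered in cell-cycle control, incubated with compound; growth compared to solvent-treated controls.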
# [14] = NCI Yeast Anticancer Drug Screen. Data for the cln2 rad14 strain (AID 165);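 also: 0% = growth equal to vehicle treated cultures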; conditions: S. cerevisiae cln2 rad14 strain, stronger effect = higher value
# In short: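 The screen exposed genetically defined yeast (cln2 rad14) to test compounds and scored growth inhibition relative to vehicle-treated controls.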
# [15] = NCI Yeast Anticancer Drug Screen. Data for the bub3 strain (AID 167); conditions: S. cerevisiae bub3 mutant strain, stronger effect = higher value
# In short: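 Whole-cell yeast assay. The mutant strain was incubated with compounds, and growth inhibition was determined by comparison with vehicle-treated cells.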
# [16] = NCI Yeast Anticancer Drug Screen. Data for the sgs1 strain (AID 173);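 also: 0% = growth of vehicle-only control cultures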; conditions: S. cerevisiae sgs1 mutant, stronger effect = higher value
# In short: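 Inhibition of yeast growth served as the measure. The mutant strain was treated with each compound, and growth was normalised to cultures receiving vehicle alone.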
# [17] = at 5.0 µM (retest, dose inferred, filed as 0.5)
# [18] = at 50.0 µM (retest, dose inferred, filed as 5.0)
structure (smiles),measurement,setting,value
O=c1c2ccccc2nc(-c2ccccc2)n1O,growth inhibition,[1]; at 1.2 µM,24% (inactive)
same,growth inhibition,[1]; at 3.7 µM,55% (inactive)
same,growth inhibition,[1]; at 11.0 µM,96% (active)
same,growth inhibition,[1]; at 33.0 µM,98% (active)
same,growth inhibition,[1]; at 100.0 µM,98% (active)
same,growth inhibition,[2]; at 1.2 µM,50% (inactive)
same,growth inhibition,[2]; at 3.7 µM,48% (inactive)
same,growth inhibition,[2]; at 11.0 µM,95% (active)
same,growth inhibition,[2]; at 33.0 µM,98% (active)
same,growth inhibition,[2]; at 100.0 µM,98% (active)
same,growth inhibition,[3]; [17],55% (inactive)
same,growth inhibition,[3]; [18],99% (active)
same,growth inhibition,[3]; at 50.0 µM,98.5% (active)
same,growth inhibition,[4]; at 1.2 µM,39% (inactive)
same,growth inhibition,[4]; at 3.7 µM,35% (inactive)
same,growth inhibition,[4]; at 11.0 µM,89% (active)
same,growth inhibition,[4]; at 33.0 µM,97% (active)
same,growth inhibition,[4]; at 100.0 µM,97% (active)
Nc1ncnc2c1ncn2C1OC(CO)CC1O (stereo unspecified),growth inhibition,[5]; at 1.2 µM,-20% (inactive)
same,growth inhibition,[5]; at 3.7 µM,-10% (inactive)
same,growth inhibition,[5]; at 11.0 µM,24% (inactive)
same,growth inhibition,[5]; at 33.0 µM,71% (active)
same,growth inhibition,[5]; at 100.0 µM,91% (active)
same,growth inhibition,[6]; at 1.2 µM,-25% (inactive)
same,growth inhibition,[6]; at 3.7 µM,-10% (inactive)
same,growth inhibition,[6]; at 11.0 µM,-4% (inactive)
same,growth inhibition,[6]; at 33.0 µM,54% (inactive)
same,growth inhibition,[6]; at 100.0 µM,87% (active)
same,growth inhibition,[7]; at 1.2 µM,-16% (inactive)
same,growth inhibition,[7]; at 3.7 µM,-12% (inactive)
same,growth inhibition,[7]; at 11.0 µM,-10% (inactive)
same,growth inhibition,[7]; at 33.0 µM,-25% (inactive)
same,growth inhibition,[7]; at 100.0 µM,0% (inactive)
same,growth inhibition,[8]; at 1.2 µM,-37% (inactive)
same,growth inhibition,[8]; at 3.7 µM,-3% (inactive)
same,growth inhibition,[8]; at 11.0 µM,10% (inactive)
same,growth inhibition,[8]; at 33.0 µM,62% (inactive)
same,growth inhibition,[8]; at 100.0 µM,89% (active)
same,growth inhibition,[9]; at 1.2 µM,-9% (inactive)
same,growth inhibition,[9]; at 3.7 µM,-3% (inactive)
same,growth inhibition,[9]; [17],63% (inactive) and 14% (inactive)
same,growth inhibition,[9]; at 11.0 µM,30% (inactive)
same,growth inhibition,[9]; at 33.0 µM,76% (active)
same,growth inhibition,[9]; [18],90% (active)
same,growth inhibition,[9]; at 50.0 µM,87.8% (active) and 6.15% (inactive) and 79.6% (active)
same,growth inhibition,[9]; at 100.0 µM,91% (active)
same,growth inhibition,[10]; at 1.2 µM,-7% (inactive)
same,growth inhibition,[10]; at 3.7 µM,-8% (inactive)
same,growth inhibition,[10]; [17],63% (inactive) and 17% (inactive)
same,growth inhibition,[10]; at 11.0 µM,7% (inactive)
same,growth inhibition,[10]; at 33.0 µM,72% (active)
same,growth inhibition,[10]; [18],92% (active) and 91% (active)
same,growth inhibition,[10]; at 50.0 µM,88% (active) and -5.4% (inactive) and 76.5% (active)
same,growth inhibition,[10]; at 100.0 µM,92% (active)
same,growth inhibition,[11]; at 1.2 µM,-15% (inactive)
same,growth inhibition,[11]; at 3.7 µM,-1% (inactive)
same,growth inhibition,[11]; at 11.0 µM,27% (inactive)
same,growth inhibition,[11]; at 33.0 µM,76% (active)
same,growth inhibition,[11]; at 100.0 µM,94% (active)
same,growth inhibition,[12]; [17],-20% (inactive) and 14% (inactive)
same,growth inhibition,[12]; [18],89% (active) and 90% (active)
same,growth inhibition,[12]; at 50.0 µM,87.5% (active) and 2.25% (inactive) and 72.8% (active)
same,growth inhibition,[13]; at 1.2 µM,17% (inactive)
same,growth inhibition,[13]; at 3.7 µM,9% (inactive)
same,growth inhibition,[13]; at 11.0 µM,27% (inactive)
same,growth inhibition,[13]; at 33.0 µM,47% (inactive)
same,growth inhibition,[13]; at 100.0 µM,85% (active)
same,growth inhibition,[14]; [17],10% (inactive) and 9% (inactive)
same,growth inhibition,[14]; [18],87% (active) and 68% (inactive)
same,growth inhibition,[14]; at 50.0 µM,81.8% (active) and -27.8% (inactive) and 59.8% (inactive)
same,growth inhibition,[15]; at 1.2 µM,-6% (inactive)
same,growth inhibition,[15]; at 3.7 µM,-2% (inactive)
same,growth inhibition,[15]; [17],34% (inactive) and 22% (inactive)
same,growth inhibition,[15]; at 11.0 µM,34% (inactive)
same,growth inhibition,[15]; at 33.0 µM,77% (active)
same,growth inhibition,[15]; [18],92% (active)
same,growth inhibition,[15]; at 50.0 µM,89.3% (active) and -3.15% (inactive) and 83% (active)
same,growth inhibition,[15]; at 100.0 µM,92% (active)
same,growth inhibition,[1]; at 1.2 µM,-7% (inactive)
same,growth inhibition,[1]; at 3.7 µM,-3% (inactive)
same,growth inhibition,[1]; at 11.0 µM,13% (inactive)
same,growth inhibition,[1]; at 33.0 µM,66% (inactive)
same,growth inhibition,[1]; at 100.0 µM,91% (active)
same,growth inhibition,[16]; at 1.2 µM,-14% (inactive)
same,growth inhibition,[16]; at 3.7 µM,2% (inactive)
same,growth inhibition,[16]; at 11.0 µM,25% (inactive)
same,growth inhibition,[16]; at 33.0 µM,72% (active)
same,growth inhibition,[16]; at 100.0 µM,90% (active)
same,growth inhibition,[3]; [17],39% (inactive) and 11% (inactive)
same,growth inhibition,[3]; [18],91% (active) and 92% (active)
same,growth inhibition,[3]; at 50.0 µM,89.5% (active) and 1.35% (inactive) and 82.9% (active)
same,growth inhibition,[4]; at 1.2 µM,4% (inactive)
same,growth inhibition,[4]; at 3.7 µM,4% (inactive)
same,growth inhibition,[4]; at 11.0 µM,52% (inactive)
same,growth inhibition,[4]; at 33.0 µM,82% (active)
same,growth inhibition,[4]; at 100.0 µM,92% (active)
